Reference: PubChem BioAssay AID1047 (SRMLSC, 2008)
The campaign covered roughly 1,500 compounds. About 1,400 (93%) were called active. The set was probably picked from earlier hits. The list is a sample of the results. Results with a measured potency or affinity are listed apart. Values without a mark were called inactive. The rule behind the calls is not given here.

Experiment: viability of PTEN-deleted HCT116 cells – cell-based, HCT116 PTEN knockout, dose response (AID 1047)
Details: CellTiter-Glo, 60 h; series mostly up to 30 µM; viability: at the top concentration

Row | SMILES | viability [%]
1 | CCCNC(=O)OC[C@H]1O[C@H](CCO/N=C/[C@@H](NS(=O)(=O)c2ccc(C)cc2)[C@H](C)/C=C/CC(=O)OC)C=C[C@@H]1Oc1ccc(OC)cc1 | 80.8
2 | Cc1nn(C(=O)N2CCOCC2)c(C)c1C | 102
3 | CCN1CCN(Cc2ccc(OCc3ccccc3)cc2)CC1 | 96.5
4 | O=C(Nc1cccc(C(F)(F)F)c1)/C(=C\c1ccco1)NC(=O)c1cccs1 | 84.9
5 | CSc1n[nH]c(NCc2cccs2)n1 | 97.2
6 | Nc1nnc(SCc2ccc(Cl)cc2)s1 | 89.9
7 | COC(=O)c1cc(OC)c(OC)cc1NC(=O)c1ccccc1 | 96.4
8 | C=CCNC(=O)c1ccccc1NC(=O)c1ccccc1C | 92.4
9 | CN1CCN(c2nc(N3CCN(c4ccccc4)CC3)ncc2F)CC1 | 81.6
10 | O=C(c1ccc2c(=O)n(CC3CCCO3)c(=S)[nH]c2c1)N1CCN(c2ccccc2)CC1 (centres undefined) | 94
11 | Cc1ccc(CNc2ccc(O)cc2)cc1 | 98.5
12 | OC1(c2cccc(C(F)(F)F)c2)CCN(c2ccc(-c3ccccc3)nn2)CC1 | 92.9
13 | COc1cc2c(cc1OC)C1(Nc3c-2c(C)nn3-c2ccccc2)C(=O)Nc2ccccc21 (centres undefined) | 91.2
14 | CCOc1ccccc1NC(=O)Cn1cnc2c(nnn2-c2cccc(OC)c2)c1=O | 96.3
15 | O=C(COc1ccc(/C=N/NC(=O)c2cc3ccccc3o2)cc1Cl)Nc1ccccc1 | 87.9
16 | O=C(NCc1ccc2c(c1)OCO2)c1ccc2c(c1)C(=O)N(CC1CCCO1)C2=O (centres undefined) | 98.1
17 | CCOC(=O)C1=C(C)NC(=S)N(C(C)=O)C1c1ccc(Cl)cc1 (centres undefined) | 82.1
18 | CCC(Sc1nc2sc(C(=O)OC)c(C)c2c(=O)n1N)C(=O)N(CC)CC (centres undefined) | 89.6
19 | N#CC(c1ccc(Cl)nn1)c1ccc(Cl)cc1Cl (centres undefined) | 90.3
20 | COc1ccc(CCN2C(=O)CN(Cc3ccccc3)CC2=O)cc1OC | 89.9
21 | CC(=O)c1c(C)nc(-c2ccc(Cl)cc2Cl)n1O | 103
22 | CCOC(=O)Nc1ccc(C)cc1Br | 100

Row | SMILES | viability [%]
23 | Cc1cc2ncn(C(=O)N3CCC(C)CC3)c2cc1C | 104
24 | Cc1cc(NC(=O)CSc2nc(-c3cccnc3)ccc2C#N)no1 | 106
25 | O=C(CSc1nnc(-c2ccccc2Cl)o1)Oc1ccc(Br)cc1 | 98.8
26 | Cc1cccc(CS(=O)(=O)c2nnc([C@H](Cc3ccccc3)NC(=O)OC(C)(C)C)o2)c1 | 93.7
27 | O=C(Nc1cccc(C(F)(F)F)c1)C12CC3CC(CC(C3)C1)C2 | 89.8
28 | Cc1cc(NC(=O)CN2CCN(c3ccc(O)cc3)CC2)no1 | 86.1
29 | Cc1ccc(C(=O)c2coc3c2C(=O)C(=O)c2ccccc2-3)cc1 | 96.7
30 | COCCN1C(=O)c2oc3ccccc3c(=O)c2C1c1ccc(OC)c(OC)c1 (centres undefined) | 84.9
31 | O=C(NC(=S)Nc1ccc2c(c1)OCO2)c1ccc(Cl)cc1 | 83.4
32 | CCN(CC)c1ccc(N=Cc2ccc(N(CC)CC)cc2O)cc1 | 95.8
33 | Cc1ccc(C(=O)Nc2ccccc2C(=O)NC(C(=O)O)C(C)C)cc1 (centres undefined) | 95.5
34 | Cc1cc(NS(=O)(=O)c2ccccc2)cc(Cl)c1O | 93.7
35 | O=C(Nc1cccc2ccccc12)N1CCN(Cc2ccc3c(c2)OCO3)CC1 | 97.6
36 | CCCCn1c(=NC(=O)c2ccco2)c(C(=O)OCC)cc2c(=O)n3ccccc3nc21 | 72.2
37 | CS(=O)(=O)c1nc(-c2cccs2)cc(C(F)(F)F)n1 | 97.9
38 | O=C(NCc1ccc(F)cc1)C1C2C=CC3(CN(Cc4cccnc4)C(=O)C13)O2 (centres undefined) | 102
39 | COCCNC(=O)NC1(C(F)(F)F)Oc2ccc(Cl)cc2O1 (centres undefined) | 87.3
40 | Cc1c(Cl)ccc2sc(NC(=O)CN3C(=O)c4ccccc4C3=O)nc12 | 103
41 | COc1ccc(S(=O)(=O)CCC(=O)N(C)c2ccc(OC)cc2OC)cc1 | 81.1
42 | CCCCN(C)C(=O)C1CCC(=O)N(c2cc(OC)c(OC)c(OC)c2)C1c1ccc(OC)cc1 (centres undefined) | 94.9
43 | CCCCS/C(N)=N/N=C/c1ccccc1O | 90.8
44 | N/C(=N\c1nc(C(F)(F)F)cc(=O)[nH]1)Nc1ccc(Cl)cc1 | 91.2

Row | SMILES | viability [%]
45 | COc1ccc(N2CCN(C(c3cc(OC)ccc3OC)c3nnnn3CC3CCCO3)CC2)cc1 (centres undefined) | 86.8
46 | N/C(=N\OC(=O)C12CC3CC(CC(C3)C1)C2)c1ccccc1 | 86.5
47 | Cc1cc(C)c2c(=O)n(CC(=O)N3CCC(Cc4ccccc4)CC3)sc2n1 | 95.1
48 | COC(=O)CN1C(C)=Nc2ccc(Br)cc2C1c1ccccc1 (centres undefined) | 89.8
49 | CCCC/C(C)=N\NC(=O)CNS(=O)(=O)c1ccc([N+](=O)[O-])cc1 | 111
50 | CCCC(=O)Nc1sc2c(c1C#N)CCCCC2 | 93.2
51 | Oc1ccc(C=Nc2ccc3ncccc3c2)c(O)c1 | 86.3
52 | CCCCN1C[C@H](O)[C@@H](O)[C@H](O)[C@H]1CO | 92
53 | COc1cccc2cc(C(=O)N(C)C)c(=O)oc12 | 89.8
54 | CC1CCN(CC(=O)N2c3ccccc3CCc3ccccc32)CC1 | 94.3
55 | CCOc1ccc(C2/C(=C(\O)c3c(C)[nH]c(C(=O)OC)c3C)C(=O)C(=O)N2CCN(C)C)cc1 (centres undefined) | 105
56 | O=C(NCc1ccccn1)c1c(O)c2cccc3c2n(c1=O)CC3 | 88
57 | COC(C)(C)[C@H](O)COc1c2ccoc2cc2oc(=O)ccc12 | 97.6
58 | Nc1c(NCCN2CCOCC2)c2ccccc2oc1=O | 88.3
59 | O=C(Nc1cccc(-c2nnc(-c3ccccc3)o2)c1)C1CCCCC1 | 94
60 | COc1ccc(C(C)=O)cc1CSc1nc2ccccc2o1 | 94
61 | O=C(Nc1cccc2ccccc12)c1onc2c1CCCC2 | 94.1
62 | CNC(=O)C1C(=S)NC(N)=C(C#N)C1c1ccccc1 (centres undefined) | 90.6
63 | CC(C(=O)NC(=O)NCc1ccccc1)N1C(=O)c2ccccc2C1=O (centres undefined) | 98.9
64 | CCOC(=O)c1c(-c2ccc(C)cc2)csc1NC(=O)/C(C#N)=C/c1ccc(O)c(OC)c1 | 93.9
65 | CCN(CC)S(=O)(=O)c1ccc(NC2CCCc3ccccc32)nc1 (centres undefined) | 93.2
66 | CCn1c(CNc2ccc(OC)cc2)nnc1SCC(=O)c1ccc(OC)cc1 | 86.7

Row | SMILES | viability [%]
67 | Cc1ccc(C(=O)NCCc2nnc(SCC(=O)Nc3nc(-c4ccccc4)cs3)n2C)cc1 | 87.6
68 | CCN(CC)c1ccc(NC2=C(Cl)C(=O)c3ccccc3C2=O)cc1 | 89.3
69 | CCCC(=O)Nc1ccc(C)c(O)c1 | 87.6
70 | CCn1c(Cc2ccc(OC)cc2)nnc1SCC(=O)Nc1cccc(C(=O)OC)c1 | 95.5
71 | Cc1sc2c(=O)n3c(nc2c1C(=O)NCCCN1CCOCC1)CCCCC3 | 83.3
72 | CC(=O)ON1C(C)(C)CC(OC(=O)c2ccccc2)CC1(C)C | 91.2
73 | O=C(COC(=O)c1cccnc1Nc1cccc(C(F)(F)F)c1)NCc1ccc2c(c1)OCO2 | 100
74 | CC(C)c1cc(=O)oc2c3c4c(cc12)CCCN4CCC3 | 88.1
75 | CNC(=S)N/N=C(\C)c1ccc(N2CCOCC2)cc1 | 95.4
76 | O=S(=O)(NCCc1csc(-c2cccnc2)n1)c1ccc2c(c1)OCCO2 | 100
77 | COc1ccc(CCn2c(N)c(C(=O)NCc3ccco3)c3nc4ccccc4nc32)cc1OC | 82.2
78 | C=CCNc1nnc(SC2CC(=O)N(c3ccc(OC)cc3)C2=O)s1 (centres undefined) | 99.3
79 | OCCn1c(C(F)(F)F)nc2ccccc21 | 104
80 | O=C(Nc1ccccc1Cl)NC1(C(=O)N2CCCC2)CCCCC1 | 106
81 | O=C(N/N=C/c1ccc(O)c(O)c1O)/C(=C/c1ccc([N+](=O)[O-])cc1)NC(=O)c1ccccc1 | 81.5
82 | Cc1ccccc1NC(=O)c1ccc2c(c1)OCCO2 | 91.1
83 | O=C(NNc1nc2cc3c(cc2s1)OCO3)c1cccc(F)c1 | 92.5
84 | COc1cccc(OCC(=O)NN=C2c3ccccc3-c3ccccc32)c1 | 105
85 | COc1ccc(C(=O)OC2CCN(c3ncc(C(F)(F)F)cc3Cl)CC2)cc1 | 97.8
86 | O=C1[C@H]2[C@H]3[C@H](O)[C@H](O)C/C(=N\OC[C@@H](O)COCc4ccco4)[C@@H]3CC[C@H]2C(=O)N1c1ccc(F)cc1F | 107
87 | COC(=O)COc1ccc(S(=O)(=O)NCc2ccncc2)cc1 | 111
88 | c1ccc2c(c1)CCCC2C1=NCCN1 (centres undefined) | 94.9

Row | SMILES | viability [%]
89 | CC(C[N+](C)(C)C)OC(N)=O (centres undefined) | 102
90 | CCOc1c(OC)ccc2c3c(c(=O)oc12)CCCC3 | 95.5
91 | OC1C2CN3CCN(C2)CC1(Cc1ccccc1)C3 (centres undefined) | 88.9
92 | Cc1cc(NC(=O)c2sc(Nc3cccc(C(F)(F)F)c3)nc2N)no1 | 86.6
93 | CCC(C)C1C(C#N)=C(N)Oc2n[nH]c(C)c21 (centres undefined) | 80.5
94 | Cc1[nH]nc2c1C(c1ccsc1C)C(C#N)=C(N)O2 (centres undefined) | 89.2
95 | CCOC(=O)N1CCN(C(=O)c2nn(-c3ccc(C)cc3)c(=O)c3c2c2ccccc2n3C)CC1 | 89.2
96 | COc1ccc(C(=O)OCC(=O)c2cc(OC)ccc2OC)c(OC)c1 | 89.9
97 | CCOc1ccc(N(CC(=O)NC2CCCCCC2)S(=O)(=O)c2c(C)noc2C)cc1 | 96.9
98 | CCCCCn1c(Sc2ccccc2)nc2c1c(=O)[nH]c(=O)n2C | 81.8
99 | CCN(CCNC(=O)Nc1ccc(Cl)cc1)c1ccccc1 | 99.6
100 | O=C(c1nnc(Cc2ccc(Cl)cc2)o1)N1CCc2ccccc2C1 | 98.8
101 | CN(C)S(=O)(=O)c1cccc(NC(=O)COC(=O)c2cccc(S(=O)(=O)N3CCc4ccccc4C3)c2)c1 | 96.8
102 | CCOC(=O)c1[nH]c2ccc(OC)cc2c1NC(=S)N1CCN(c2ccccc2)CC1 | 88.3
103 | Cc1cc(C)n(C(=O)CNc2ccc(C)c(C)c2)n1 | 92.2
104 | O=C(NCc1ccco1)C1CCN(S(=O)(=O)Cc2ccccc2)CC1 | 98.2
105 | COc1ccc(Nc2oc(COc3ccc(Cl)cc3)nc2C#N)cc1 | 90.4
106 | COc1ccc(-c2cc(C(F)F)n3ncc(C(=O)n4ccnc4C)c3n2)cc1 | 89.9
107 | COC(=O)C1=C(C)N(c2ccc(F)c(Cl)c2)C(=O)C1 | 82.7
108 | COc1cc(SC#N)ccc1N=Cc1c(C)[nH]n(-c2cccc3ccccc23)c1=O | 82.9
109 | COc1ccccc1CN=Cc1[nH]c2ccc(Br)c(Cl)c2c1O | 89.1
